AID923 = qHTS Assay for Allosteric/Competitive Inhibitors of Caspase-1: Spectroscopic Profiling in AFC Spectral Region; compound fluorescence, AFC spectral region (405/520 nm); Potency, µM (doses to about 57.5 µM), hits mostly activators; hit rate 1.1% among 75,000; AID 923, 2007
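Titrations up to 57 uM read every 20 sec for 3 min (405/520 nm) with 50 nM caspase 1 and 5 uM Ac-WEHD-AFC, pH 7.5 HEPES buffer. Fluorescence-vs-time intercept gave baseline, scaled against on-plate AFC standard.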
HSD17B inhib = HSD17B dehydrogenase inhibition. Q99714. recombinant HSD17B10, NADH fluorescence kinetic. Potency, µM (top dose mostly 57.1 µM), usual class: inhibitors. hit rate 7.6% among 75,000;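 also: the protocol describes HADH2 (HSD17B10) and not the HSD17B4 of the title; nearly all actives have a fitted effect of over 70% in size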
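Activity followed as NADH fluorescence increase (ex 360, em 450 nm) every 30 seconds for 4 min, using final 90 uM beta-hydroxybutyryl CoA and 1 mM NAD+. Recombinant His-tagged enzyme, 20 nM, pH 9.0 Tris buffer, 15 min compound preincubation.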
A350 fluor = compound fluoresces in the Alexa 350 spectral region | max dye-equivalent concentration, M | hit rate 11% among 59,000 | Compound autofluorescence, 340/450 nm, Alexa 350 dye-equivalents; hits give high values; in the data active = max dye-equivalent concentration above about 10 nM; inconclusive = mostly about 1.1 nM to 9.6 nM
CRE-bla Fsk = alters forskolin-stimulated CRE reporter signaling in CHO cells; CHO CRE-bla reporter (cAMP response element driving beta-lactamase), forskolin EC10, beta-lactamase ratio; Potency, µM (titrated, usually from 38.2 µM), usual class: activators; hit rate 2.5% among 71,000; AID 662; active = well fitted activation curve with a large enough effect in the signal ratio, with a control signal flat, not every such curve was filed as active; inconclusive = small, poorly fitted or top-dose-only effect, or effect the other way, or a change in a side signal; the % refers to the signal ratio
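Cells were plated overnight at 37 °C, exposed to compound titrations plus EC10 NKH 477 for 3 h, then given CCF4 dye for 2 h at room temperature. Blue/green (460/530 nm) ratio was converted to %Activity and AC50 values calculated.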
HADH2 inhib = inhibitors of human HADH2 dehydrogenase. Q99714. recombinant HADH2, NADH fluorescence, beta-hydroxybutyryl-CoA. Potency, µM (titrated, usually from 57.1 µM), most hits filed as inhibitors. hit rate 3.4% among 73,000. AID 886; also: nearly all actives have a fitted effect of over 60% in size
Target sequence (Q99714 whole entry, looked up, one chain of several): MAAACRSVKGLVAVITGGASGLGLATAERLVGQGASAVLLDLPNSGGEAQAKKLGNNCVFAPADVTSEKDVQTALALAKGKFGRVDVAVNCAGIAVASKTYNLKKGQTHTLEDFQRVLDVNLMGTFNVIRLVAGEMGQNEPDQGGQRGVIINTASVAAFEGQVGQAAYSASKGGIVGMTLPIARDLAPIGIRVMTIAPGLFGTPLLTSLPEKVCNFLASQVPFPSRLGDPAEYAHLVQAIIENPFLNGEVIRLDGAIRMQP
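Read-out: 360 nm excitation, 450 nm emission, kinetic over 4 min. Conditions: His-tagged human HADH2 20 nM, pH 9.0 Tris with Tween-20, 1 mM NAD+, 90 uM beta-hydroxybutyryl-CoA.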
4-MU autofl = compounds fluorescent in 4-MU spectral region; AID 589; max dye-equivalent concentration, M; hit rate 11% among 59,000; compound autofluorescence, 340/450 nm, 4-MU equivalents; hits give high values; in the data active = max dye-equivalent concentration above about 10 nM; inconclusive = mostly about 1.1 nM to 9.6 nM
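Compounds in 100 mM Tris, pH 8.0, incubated 15 min at room temperature, then fluorescence read at 340 nm excitation/450 nm emission. Signal converted to 4-MU dye-equivalent concentration using an on-plate six-point 4-MU standard curve.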
Numbers stand for hits; - = inactive; ? = inconclusive; . = no result shown; ! = a repeat was not active; [ ] = remark or other dose. Compounds with a hit are over-represented: about 14% of the library has one in this group of screens. Unless noted, calls follow the shape of the dose curve; as a rule, active = well fitted curve in the direction sought with a large enough effect; inconclusive = small, poorly fitted or top-dose-only effect, or another doubt; inactive = no such curve, though single readings can be large; an effect the other way counts as inactive or inconclusive.

SMILES | AID923 | HSD17B inhib | A350 fluor | CRE-bla Fsk | HADH2 inhib | 4-MU autofl
O=C1C2C3C=CC(C3)C2C(=O)N1CNc1ccc(O)cc1 (stereo unspecified) | - | - | - | - | 7.9µM | -
COC(=O)[C@@]1(Cc2ccc(F)cc2)[C@H]2c3cc(C(=O)N4CCCC4)n(CCc4ccc(O)c(O)c4)c3C[C@H]2CN1C(=O)c1ccccc1 | - | 20µM | . | - | 16µM | .
CCOc1ccc(S(=O)(=O)N(C)C)cc1-c1nc2c(C(C)(C)C)nn(C)c2c(=O)[nH]1 | . | . | 1.1e-07M | . | . | 6.8e-08M
CCOC(=O)N1CCC(NC(=O)C2CCN(C(=O)N3CCOc4ccccc43)CC2)CC1 | - | - | - | - | - | -
Clc1ccccc1CN1CCc2sccc2C1 | - | - | 1.2e-06M! | - | - | 8.9e-07M!
Cc1ccc(N=Cc2cccc(O)c2O)c(C)c1 | - | - | . | . | 1µM | .
CCCCNC(=O)CSc1cc(=O)n(C)c2ccccc12 | - | 25µM | ? | - | - | ?
Fc1ccc(CN2CCCCCCC2)cc1F | - | - | . | - | - | .
COc1cc(NS(=O)(=O)c2ccc(OC)c(OC)c2)cc(OC)c1 | - | - | 7e-06M | - | - | 6.3e-06M
c1ccc(CN2CC[C@@H](CNc3ncnc4ccccc34)C2)cc1 | -[11.5 µM] | -[11.4 µM] | - | -[7.6 µM] | -[11.4 µM] | -
NC(=O)CN1C(=O)C2CCCCN2C(=O)c2ccccc21 (stereo unspecified) | - | - | 3.58e-08M | - | - | 3.63e-08M
COc1cccc(-c2nnc(Nc3nc4c(F)cccc4s3)o2)c1 | - | 32µM | 8e-08M | ? | - | 2.8e-08M
COc1ccc(/C=C/C(=O)c2ccc(O)cc2O)cc1 | - | ? | . | . | . | .
OC[C@H](CCc1c[nH]c2ccccc12)c1c[nH]c2ccccc12 | -[11.5 µM] | ? | - | -[7.6 µM] | -[11.4 µM] | -
c1ccc(-c2ccc(-c3nc(-c4ccccn4)no3)cc2)cc1 | - | ? | . | ? | ? | .
C=C(C)COc1ccc2c(C)c(C)c(=O)oc2c1OCC(=C)C | - | 32µM | ? | - | - | ?
O=C1OC(Nc2ccc3c(c2)OCO3)c2ccccc21 (stereo unspecified) | - | - | - | ? | 25µM | -
O=C(/C=C/c1ccc(O)c(O)c1)OC(Cc1ccc(O)c(O)c1)C(=O)O (stereo unspecified) | - | 16µM! | . | . | . | .
COc1cccc(C2C3=C(CCCC3=O)Nc3nc4ccccc4n32)c1OC (stereo unspecified) | - | 3.2µM | 3.3e-07M | ? | 13µM | 3.9e-07M
COc1cc2cc3c(N)c(C(=O)NCc4ccco4)sc3nc2cc1OC | - | - | - | ? | - | -
O=S(=O)(c1ccc2c(c1)OCCO2)N1CCC(n2nnc3cc(C(F)(F)F)ccc32)CC1 | - | - | - | ? | - | -
CC(=O)c1c(C)[nH]c(C(=O)Nc2ccc3c(c2)OCCO3)c1C | - | - | - | - | - | -
Cc1ccc(-n2nc(C)c3cc(C(=O)O)sc32)cc1 | - | - | . | ? | - | .
OC1(C2(O)CC(c3ccccc3)ON2)CCCCC1 (stereo unspecified) | . | . | - | . | . | -
CCOC(=O)c1sc2nc3n(c(=O)c2c1C)CCCCC3 | - | - | . | ? | - | .
SMILES | AID923 | HSD17B inhib | A350 fluor | CRE-bla Fsk | HADH2 inhib | 4-MU autofl
COc1cc2c(cc1NC(=O)CSc1nnnn1-c1ccccc1)oc1ccccc12 | - | ? | - | - | - | -
Cc1nn(-c2ccccc2)c2sc(C(=O)OC3CCOC3=O)cc12 (stereo unspecified) | - | 31.6µM | - | ? | ? | -
c1ccc2c(c1)Cn1c-2nc2ccccc21 | - | 25µM | ? | - | - | ?
c1ccc(CCNc2ncnc3c2cnn3-c2ccccc2)cc1 | - | - | - | - | - | -
COC(=O)CSc1nc2cc(OC)ccc2cc1C#N | - | 25µM | 2e-08M | ? | - | 2.2e-08M
O=C(Cc1ccc(F)cc1)N(c1ccccc1)C1C=CS(=O)(=O)C1 (stereo unspecified) | - | - | - | ? | - | -
CC1(C)CC(=O)C2=C(C1)OC(N)=C(C#N)C2c1cccc(OC(=O)c2ccco2)c1 (stereo unspecified) | - | - | - | ? | - | -
NC(=O)c1sc2nc(N3CCCCC3)c3c(c2c1N)CCCC3 | - | 25µM | . | 1.3µM | ? | .
